In PMC7862700, “An all-to-all approach to the identification of sequence-specific readers for epigenetic DNA modifications on cytosine”:

Key:
Assay in all cases: DAPPL (digital affinity profiling via proximity ligation, sequencing); 10 mM Tris-HCl pH 7.5, 50 mM NaCl, 1 mM DTT, 4% glycerol, room temperature, 30 min; GST-TFs on glutathione beads, 16-mer random dsDNA library, 0.1% formaldehyde crosslink after washing; high values mean tight binding
FLI1 = molecular target: T1, FLI1 (Homo sapiens, UniProt Q01543 1-452); settings: protein: recombinant; tags: N-terminal GST; dsDNA, one strand shown
T1 sequence: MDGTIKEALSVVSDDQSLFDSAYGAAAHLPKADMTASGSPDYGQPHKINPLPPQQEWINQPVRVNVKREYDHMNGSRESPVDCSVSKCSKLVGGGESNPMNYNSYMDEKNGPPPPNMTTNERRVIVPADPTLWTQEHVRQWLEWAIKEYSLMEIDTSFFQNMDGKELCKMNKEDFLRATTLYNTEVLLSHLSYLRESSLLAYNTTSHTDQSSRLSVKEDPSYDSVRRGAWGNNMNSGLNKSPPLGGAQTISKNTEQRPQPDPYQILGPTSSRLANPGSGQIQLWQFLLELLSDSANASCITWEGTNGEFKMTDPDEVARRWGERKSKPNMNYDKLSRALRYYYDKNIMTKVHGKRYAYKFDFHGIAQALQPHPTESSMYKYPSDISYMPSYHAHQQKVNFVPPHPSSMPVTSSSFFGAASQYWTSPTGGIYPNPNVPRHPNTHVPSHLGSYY
Method in brief: (§1)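 Pools of DNA-barcoded human transcription factors, expressed in yeast as GST fusions on glutathione beads and combined with a tag-only sample, were incubated with 200 nmole of a 16-mer random double-stranded DNA library. Incubation took 30 min at room temperature in Tris/NaCl/DTT/glycerol buffer and was followed by washing, 0.1% formaldehyde crosslinking, proximity ligation (BsaI/T4 ligase, 1 h, 37 °C), PCR amplification and sequencing on an Illumina NextSeq500. Binding signal is the ratio of a hexamer's read frequency for a factor to its frequency for the tag-only sample.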

ELK1 = molecular target: T2, ELK1 (Homo sapiens, UniProt P19419 1-428); settings: protein: recombinant; tags: N-terminal GST; dsDNA, one strand shown
T2 sequence: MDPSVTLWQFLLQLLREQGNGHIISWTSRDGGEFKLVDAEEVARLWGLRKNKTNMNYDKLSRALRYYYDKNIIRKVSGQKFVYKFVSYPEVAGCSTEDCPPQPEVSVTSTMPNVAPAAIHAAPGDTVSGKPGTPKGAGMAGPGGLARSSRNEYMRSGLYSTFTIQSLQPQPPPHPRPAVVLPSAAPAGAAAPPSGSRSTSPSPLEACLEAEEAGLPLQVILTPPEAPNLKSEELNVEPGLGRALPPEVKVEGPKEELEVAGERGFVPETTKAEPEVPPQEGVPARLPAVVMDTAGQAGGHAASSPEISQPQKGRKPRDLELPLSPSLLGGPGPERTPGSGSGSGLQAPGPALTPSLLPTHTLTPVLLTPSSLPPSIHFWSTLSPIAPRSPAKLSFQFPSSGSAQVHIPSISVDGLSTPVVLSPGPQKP
Method in brief: as §1

GABPA = molecular target: T3, GABPA (Homo sapiens, UniProt Q06546 1-454); settings: protein: recombinant; tags: N-terminal GST; dsDNA, one strand shown
T3 sequence: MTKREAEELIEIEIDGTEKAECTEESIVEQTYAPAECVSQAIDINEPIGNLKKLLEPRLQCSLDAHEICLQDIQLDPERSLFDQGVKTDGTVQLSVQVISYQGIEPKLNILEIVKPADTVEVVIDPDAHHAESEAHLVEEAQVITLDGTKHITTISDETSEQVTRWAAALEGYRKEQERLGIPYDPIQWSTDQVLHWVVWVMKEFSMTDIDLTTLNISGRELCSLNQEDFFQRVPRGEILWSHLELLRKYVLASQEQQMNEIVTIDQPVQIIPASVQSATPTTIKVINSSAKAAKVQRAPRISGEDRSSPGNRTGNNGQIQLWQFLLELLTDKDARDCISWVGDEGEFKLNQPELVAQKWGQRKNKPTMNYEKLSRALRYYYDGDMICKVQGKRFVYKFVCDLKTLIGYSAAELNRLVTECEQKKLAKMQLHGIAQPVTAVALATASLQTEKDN
Method in brief: as §1

ERG = molecular target: T4, ERG (Homo sapiens, UniProt P11308 1-479); settings: protein: recombinant; tags: N-terminal GST; dsDNA, one strand shown
T4 sequence: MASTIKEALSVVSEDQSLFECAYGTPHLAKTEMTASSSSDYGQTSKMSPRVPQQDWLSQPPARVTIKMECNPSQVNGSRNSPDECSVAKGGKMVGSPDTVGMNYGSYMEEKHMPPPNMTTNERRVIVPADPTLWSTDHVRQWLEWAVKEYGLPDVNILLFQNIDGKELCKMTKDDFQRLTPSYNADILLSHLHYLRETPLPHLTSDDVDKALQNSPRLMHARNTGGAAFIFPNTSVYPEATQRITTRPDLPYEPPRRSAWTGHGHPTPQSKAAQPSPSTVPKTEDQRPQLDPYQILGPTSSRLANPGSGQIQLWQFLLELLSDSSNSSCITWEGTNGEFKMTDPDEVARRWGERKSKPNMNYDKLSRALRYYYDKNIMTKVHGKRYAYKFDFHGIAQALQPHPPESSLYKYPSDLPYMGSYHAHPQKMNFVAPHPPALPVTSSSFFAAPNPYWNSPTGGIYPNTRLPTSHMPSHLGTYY
Method in brief: as §1

ELF1 = ELF1 (Homo sapiens, UniProt P32519 1-619); settings: protein: recombinant; tags: N-terminal GST; dsDNA, one strand shown
ELF1, sequence (P32519 whole entry): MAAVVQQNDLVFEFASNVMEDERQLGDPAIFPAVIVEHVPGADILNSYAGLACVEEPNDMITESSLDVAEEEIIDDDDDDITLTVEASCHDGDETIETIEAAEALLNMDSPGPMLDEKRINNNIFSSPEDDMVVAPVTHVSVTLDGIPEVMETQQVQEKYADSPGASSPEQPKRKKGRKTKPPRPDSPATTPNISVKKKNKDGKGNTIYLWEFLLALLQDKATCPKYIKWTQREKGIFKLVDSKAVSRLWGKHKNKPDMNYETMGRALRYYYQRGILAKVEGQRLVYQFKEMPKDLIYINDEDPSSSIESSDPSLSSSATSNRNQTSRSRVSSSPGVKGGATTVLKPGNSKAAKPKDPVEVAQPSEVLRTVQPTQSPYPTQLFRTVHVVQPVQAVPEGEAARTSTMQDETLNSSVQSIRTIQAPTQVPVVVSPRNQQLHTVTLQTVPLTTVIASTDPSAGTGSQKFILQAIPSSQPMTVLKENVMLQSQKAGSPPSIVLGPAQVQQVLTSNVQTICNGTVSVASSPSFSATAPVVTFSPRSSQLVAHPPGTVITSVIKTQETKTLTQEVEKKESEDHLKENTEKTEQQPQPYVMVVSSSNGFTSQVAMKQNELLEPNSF
Method in brief: as §1

EHF = molecular target: T5, EHF (Homo sapiens, UniProt Q9NZC4 1-300); settings: protein: recombinant; tags: N-terminal GST; dsDNA, one strand shown
T5 sequence: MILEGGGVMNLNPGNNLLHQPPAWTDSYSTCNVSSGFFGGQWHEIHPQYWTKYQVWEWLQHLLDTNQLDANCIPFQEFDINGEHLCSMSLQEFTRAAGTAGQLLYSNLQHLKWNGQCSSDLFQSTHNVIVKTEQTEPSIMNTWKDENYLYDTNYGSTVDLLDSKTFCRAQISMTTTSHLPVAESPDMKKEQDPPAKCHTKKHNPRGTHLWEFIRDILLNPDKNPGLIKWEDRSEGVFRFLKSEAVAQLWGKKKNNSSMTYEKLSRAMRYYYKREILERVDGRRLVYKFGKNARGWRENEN
Method in brief: as §1

SPI1 = SPI1 (Homo sapiens, UniProt P17947 1-270); settings: protein: recombinant; tags: N-terminal GST; dsDNA, one strand shown
Method in brief: as §1

SPIB = SPIB (Homo sapiens, UniProt Q01892 1-262); settings: protein: recombinant; tags: N-terminal GST; dsDNA, one strand shown
SPIB, sequence (Q01892 whole entry): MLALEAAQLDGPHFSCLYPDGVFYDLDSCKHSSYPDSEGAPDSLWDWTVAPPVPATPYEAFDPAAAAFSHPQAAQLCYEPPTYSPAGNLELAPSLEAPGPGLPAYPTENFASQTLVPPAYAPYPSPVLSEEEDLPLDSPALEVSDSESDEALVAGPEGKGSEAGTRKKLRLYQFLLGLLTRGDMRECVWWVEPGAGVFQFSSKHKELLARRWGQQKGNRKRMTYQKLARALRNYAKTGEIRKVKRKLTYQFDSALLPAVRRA
Method in brief: as §1

ELK3 = molecular target: T6, ELK3 (Homo sapiens, UniProt P41970 1-407); settings: protein: recombinant; tags: N-terminal GST; dsDNA, one strand shown
T6 sequence: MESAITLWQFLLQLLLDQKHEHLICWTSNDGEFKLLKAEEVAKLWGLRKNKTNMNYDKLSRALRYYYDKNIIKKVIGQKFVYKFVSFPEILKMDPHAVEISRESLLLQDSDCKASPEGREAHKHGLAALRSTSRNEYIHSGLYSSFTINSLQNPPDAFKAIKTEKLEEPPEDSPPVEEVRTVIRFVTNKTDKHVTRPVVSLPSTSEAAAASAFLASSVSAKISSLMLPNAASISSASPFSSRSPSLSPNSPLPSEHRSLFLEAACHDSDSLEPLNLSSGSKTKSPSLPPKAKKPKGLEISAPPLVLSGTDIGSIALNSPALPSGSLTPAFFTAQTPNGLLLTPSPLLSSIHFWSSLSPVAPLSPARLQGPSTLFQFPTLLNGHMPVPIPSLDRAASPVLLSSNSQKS
Method in brief: as §1

FEV = molecular target: T7, FEV (Homo sapiens, UniProt Q99581 1-238); settings: protein: recombinant; tags: N-terminal GST; dsDNA, one strand shown
T7 sequence: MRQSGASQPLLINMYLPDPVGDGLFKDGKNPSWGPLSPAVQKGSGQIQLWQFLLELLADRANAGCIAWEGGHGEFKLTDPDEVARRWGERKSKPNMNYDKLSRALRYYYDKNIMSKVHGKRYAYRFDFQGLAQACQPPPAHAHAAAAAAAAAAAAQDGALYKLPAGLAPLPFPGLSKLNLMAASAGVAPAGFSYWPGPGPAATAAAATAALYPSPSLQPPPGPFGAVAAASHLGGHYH
Method in brief: as §1

ETV5 = ETV5 (Homo sapiens, UniProt P41161 1-510); settings: protein: recombinant; tags: N-terminal GST; dsDNA, one strand shown
ETV5, sequence (P41161 whole entry): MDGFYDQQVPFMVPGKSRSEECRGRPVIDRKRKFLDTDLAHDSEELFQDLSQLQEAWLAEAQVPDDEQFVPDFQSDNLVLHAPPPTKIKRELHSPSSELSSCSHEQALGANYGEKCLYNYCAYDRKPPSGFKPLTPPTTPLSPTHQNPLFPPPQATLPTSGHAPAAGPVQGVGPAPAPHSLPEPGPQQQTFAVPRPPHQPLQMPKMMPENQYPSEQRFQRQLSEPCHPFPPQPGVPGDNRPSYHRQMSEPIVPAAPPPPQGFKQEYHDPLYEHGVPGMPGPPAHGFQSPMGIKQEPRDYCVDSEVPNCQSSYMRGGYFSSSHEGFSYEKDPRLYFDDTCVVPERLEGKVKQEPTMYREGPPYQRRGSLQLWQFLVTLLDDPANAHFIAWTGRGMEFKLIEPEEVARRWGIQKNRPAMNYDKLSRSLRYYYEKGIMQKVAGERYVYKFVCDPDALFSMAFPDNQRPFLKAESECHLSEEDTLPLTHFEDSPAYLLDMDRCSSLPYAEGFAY
Method in brief: as §1

HSF1 = HSF1 (Homo sapiens, UniProt Q00613 1-529); settings: protein: recombinant; tags: N-terminal GST; chain copies: 3; dsDNA, one strand shown
HSF1, sequence (Q00613 whole entry): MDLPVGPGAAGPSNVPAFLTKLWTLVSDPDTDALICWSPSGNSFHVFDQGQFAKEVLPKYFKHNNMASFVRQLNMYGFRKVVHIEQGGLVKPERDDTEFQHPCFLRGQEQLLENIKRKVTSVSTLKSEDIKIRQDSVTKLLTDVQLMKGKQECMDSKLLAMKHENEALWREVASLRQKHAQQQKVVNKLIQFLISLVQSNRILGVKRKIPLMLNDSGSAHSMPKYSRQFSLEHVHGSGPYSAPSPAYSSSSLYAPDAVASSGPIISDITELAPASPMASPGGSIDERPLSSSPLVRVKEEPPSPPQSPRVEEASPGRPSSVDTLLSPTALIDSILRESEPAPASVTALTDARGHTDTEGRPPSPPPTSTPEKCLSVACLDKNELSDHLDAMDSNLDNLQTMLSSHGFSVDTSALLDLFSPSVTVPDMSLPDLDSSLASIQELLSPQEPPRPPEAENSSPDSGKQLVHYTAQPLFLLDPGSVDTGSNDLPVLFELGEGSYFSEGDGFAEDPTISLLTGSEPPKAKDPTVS
Method in brief: as §1

SPIC = molecular target: T8, SPIC (Homo sapiens, UniProt Q8N5J4 1-248); settings: protein: recombinant; tags: N-terminal GST; dsDNA, one strand shown
T8 sequence: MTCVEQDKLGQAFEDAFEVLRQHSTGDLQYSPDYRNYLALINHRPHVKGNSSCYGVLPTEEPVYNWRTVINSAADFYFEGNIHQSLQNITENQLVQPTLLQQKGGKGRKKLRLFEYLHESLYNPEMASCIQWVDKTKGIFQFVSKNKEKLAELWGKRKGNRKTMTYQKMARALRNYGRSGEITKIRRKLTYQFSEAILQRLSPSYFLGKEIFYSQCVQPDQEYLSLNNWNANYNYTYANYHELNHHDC
Method in brief: as §1

ELF4 = ELF4 (Homo sapiens, UniProt Q99607 1-663); settings: protein: recombinant; tags: N-terminal GST; dsDNA, one strand shown
ELF4, sequence (Q99607 whole entry): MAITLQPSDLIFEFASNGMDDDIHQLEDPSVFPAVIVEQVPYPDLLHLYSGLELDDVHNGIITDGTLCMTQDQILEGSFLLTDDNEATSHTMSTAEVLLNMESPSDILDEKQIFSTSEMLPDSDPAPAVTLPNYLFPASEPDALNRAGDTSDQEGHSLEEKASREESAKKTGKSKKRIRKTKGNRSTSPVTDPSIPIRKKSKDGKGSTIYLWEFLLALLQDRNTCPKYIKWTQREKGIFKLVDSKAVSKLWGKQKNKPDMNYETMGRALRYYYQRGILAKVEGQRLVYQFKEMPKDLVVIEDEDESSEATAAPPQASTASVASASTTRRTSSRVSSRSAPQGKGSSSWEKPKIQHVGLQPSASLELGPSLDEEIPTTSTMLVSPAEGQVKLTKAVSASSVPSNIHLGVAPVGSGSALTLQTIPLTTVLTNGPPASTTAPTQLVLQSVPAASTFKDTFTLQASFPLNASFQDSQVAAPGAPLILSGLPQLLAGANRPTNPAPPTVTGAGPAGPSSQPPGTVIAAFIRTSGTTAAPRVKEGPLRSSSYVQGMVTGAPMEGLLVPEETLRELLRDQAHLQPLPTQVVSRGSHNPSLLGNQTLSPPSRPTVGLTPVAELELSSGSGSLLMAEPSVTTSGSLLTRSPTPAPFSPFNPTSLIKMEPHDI
Method in brief: as §1

ELK4 = molecular target: T9, ELK4 (Homo sapiens, UniProt P28324-2 1-405); settings: protein: recombinant; tags: N-terminal GST; dsDNA, one strand shown
T9 sequence: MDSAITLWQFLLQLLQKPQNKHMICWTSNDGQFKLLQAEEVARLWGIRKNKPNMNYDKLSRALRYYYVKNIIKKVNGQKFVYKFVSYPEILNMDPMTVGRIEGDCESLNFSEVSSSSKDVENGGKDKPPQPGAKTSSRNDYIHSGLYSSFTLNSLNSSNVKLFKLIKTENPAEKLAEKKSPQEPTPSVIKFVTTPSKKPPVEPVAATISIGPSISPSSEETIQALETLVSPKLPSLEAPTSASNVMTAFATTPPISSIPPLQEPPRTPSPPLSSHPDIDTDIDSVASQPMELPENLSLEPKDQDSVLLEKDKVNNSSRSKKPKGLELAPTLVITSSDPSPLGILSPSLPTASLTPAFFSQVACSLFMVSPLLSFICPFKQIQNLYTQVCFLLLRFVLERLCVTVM
Method in brief: as §1

ETV2 = molecular target: T10, ETV2 (Homo sapiens, UniProt O00321 1-342); settings: protein: recombinant; tags: N-terminal GST; dsDNA, one strand shown
T10 sequence: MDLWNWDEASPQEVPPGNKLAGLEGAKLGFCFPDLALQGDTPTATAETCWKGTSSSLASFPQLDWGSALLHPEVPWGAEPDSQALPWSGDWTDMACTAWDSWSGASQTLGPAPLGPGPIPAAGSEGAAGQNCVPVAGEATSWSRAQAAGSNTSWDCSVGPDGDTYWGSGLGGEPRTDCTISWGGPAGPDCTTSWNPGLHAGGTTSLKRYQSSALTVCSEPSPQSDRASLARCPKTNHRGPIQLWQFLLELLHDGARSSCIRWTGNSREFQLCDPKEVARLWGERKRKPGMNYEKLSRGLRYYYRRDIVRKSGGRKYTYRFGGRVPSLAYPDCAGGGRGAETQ
Method in brief: as §1

ELF3 = molecular target: T11, ELF3 (Homo sapiens, UniProt P78545 1-371); settings: protein: recombinant; tags: N-terminal GST; dsDNA, one strand shown
T11 sequence: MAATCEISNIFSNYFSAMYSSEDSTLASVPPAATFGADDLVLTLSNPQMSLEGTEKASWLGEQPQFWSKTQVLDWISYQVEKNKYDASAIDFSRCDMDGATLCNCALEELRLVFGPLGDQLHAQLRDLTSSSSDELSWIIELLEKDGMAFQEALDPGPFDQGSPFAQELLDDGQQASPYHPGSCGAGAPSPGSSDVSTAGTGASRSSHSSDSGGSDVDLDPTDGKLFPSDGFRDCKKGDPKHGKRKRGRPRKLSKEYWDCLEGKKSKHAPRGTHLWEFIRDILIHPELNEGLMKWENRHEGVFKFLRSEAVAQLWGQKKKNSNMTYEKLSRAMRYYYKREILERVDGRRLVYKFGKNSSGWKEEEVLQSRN
Method in brief: as §1

CRX = CRX (Homo sapiens, UniProt O43186 1-299); settings: protein: recombinant; tags: N-terminal GST; dsDNA, one strand shown
CRX, sequence (O43186 whole entry): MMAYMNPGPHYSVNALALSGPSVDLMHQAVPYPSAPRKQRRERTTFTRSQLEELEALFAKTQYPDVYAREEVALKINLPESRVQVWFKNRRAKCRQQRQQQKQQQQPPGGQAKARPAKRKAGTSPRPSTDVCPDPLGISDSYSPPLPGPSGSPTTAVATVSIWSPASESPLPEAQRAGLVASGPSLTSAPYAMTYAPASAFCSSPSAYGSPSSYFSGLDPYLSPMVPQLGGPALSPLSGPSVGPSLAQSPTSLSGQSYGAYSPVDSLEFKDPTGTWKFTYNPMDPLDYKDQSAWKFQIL
Method in brief: as §1

ETV1 = ETV1 (Homo sapiens, UniProt P50549 1-477); settings: protein: recombinant; tags: N-terminal GST; dsDNA, one strand shown
ETV1, sequence (P50549 whole entry): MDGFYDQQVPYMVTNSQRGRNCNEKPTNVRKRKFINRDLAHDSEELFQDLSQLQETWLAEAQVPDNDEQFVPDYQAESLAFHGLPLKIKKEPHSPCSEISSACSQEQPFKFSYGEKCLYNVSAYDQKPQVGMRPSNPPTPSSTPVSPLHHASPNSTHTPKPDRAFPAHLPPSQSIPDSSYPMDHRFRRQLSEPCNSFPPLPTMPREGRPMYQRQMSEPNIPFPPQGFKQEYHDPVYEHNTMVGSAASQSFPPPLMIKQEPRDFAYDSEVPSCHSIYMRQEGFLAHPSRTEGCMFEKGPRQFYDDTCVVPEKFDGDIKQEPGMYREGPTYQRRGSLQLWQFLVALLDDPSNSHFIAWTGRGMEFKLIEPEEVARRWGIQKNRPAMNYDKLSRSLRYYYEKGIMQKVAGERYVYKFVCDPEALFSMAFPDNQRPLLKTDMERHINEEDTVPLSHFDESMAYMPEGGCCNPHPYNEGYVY
Method in brief: as §1

With ATTACA the binding signal (FLI1) was 1.14 fold enrichment (6-mer frequency, TF over GST control), the binding signal (ELK1) was 1.13 fold enrichment (6-mer frequency, TF over GST control) and the binding signal (GABPA) was 1.06 fold enrichment (6-mer frequency, TF over GST control). The binding signal (ERG) was 1.12 fold enrichment (6-mer frequency, TF over GST control), the binding signal (ELF1) was 1.1 fold enrichment (6-mer frequency, TF over GST control) and the binding signal (EHF) was 1.12 fold enrichment (6-mer frequency, TF over GST control). For the same sequence, the binding signal (SPI1) was 1.08 fold enrichment (6-mer frequency, TF over GST control), the binding signal (SPIB) was 1.15 fold enrichment (6-mer frequency, TF over GST control) and the binding signal (ELK3) was 1.11 fold enrichment (6-mer frequency, TF over GST control). The binding signal (FEV) was 1.06 fold enrichment (6-mer frequency, TF over GST control), the binding signal (ETV5) was 1.07 fold enrichment (6-mer frequency, TF over GST control) and the binding signal (HSF1) was 1.4 fold enrichment (6-mer frequency, TF over GST control). For the same sequence, the binding signal (SPIC) was 1.15 fold enrichment (6-mer frequency, TF over GST control), the binding signal (ELF4) was 1.16 fold enrichment (6-mer frequency, TF over GST control) and the binding signal (ELK4) was 1.2 fold enrichment (6-mer frequency, TF over GST control). The binding signal (ETV2) was 1.14 fold enrichment (6-mer frequency, TF over GST control), the binding signal (ELF3) was 1.16 fold enrichment (6-mer frequency, TF over GST control) and the binding signal (CRX) was 1.86 fold enrichment (6-mer frequency, TF over GST control). For the same sequence, the binding signal (ETV1) was 1.17 fold enrichment (6-mer frequency, TF over GST control).
